# Source: PubChem BioAssay (NCATS)
# Inconclusive results are not listed. Entries that show only a call come without a potency. Active and inactive are the calls of the source. Calls follow the shape of the dose curve; as a rule, active = well fitted inhibition curve with a large enough effect; inconclusive = small, poorly fitted or top-dose-only effect; inactive = flat fitted curve, though single readings scatter.
# Target: Calcium and integrin-binding protein 1 (Homo sapiens) (UniProt Q99828)
# Assay: Primary qHTS for Identification of Calcium Integrin Binding Protein 1 (CIB1) Competitor (AID 1508620);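 also: GST tagged CIB1 binding a fluorescein labelled alphaIIb integrin peptide tracer; top concentration of the series differs between compounds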
# Conditions: CIB1-GST / FITC-alphaIIb peptide fluorescence polarization; series mostly up to 114 µM
# Outline: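 Fluorescence polarization competition: CIB1-GST (1 uM final) preincubated with compound 15 min at room temperature, then FITC-labeled alphaIIb peptide (100 nM final) added for another 15 min. Polarization read at Ex 480/Em 540.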
# Chain of Calcium and integrin-binding protein 1 (Homo sapiens) (Q99828 whole entry, looked up): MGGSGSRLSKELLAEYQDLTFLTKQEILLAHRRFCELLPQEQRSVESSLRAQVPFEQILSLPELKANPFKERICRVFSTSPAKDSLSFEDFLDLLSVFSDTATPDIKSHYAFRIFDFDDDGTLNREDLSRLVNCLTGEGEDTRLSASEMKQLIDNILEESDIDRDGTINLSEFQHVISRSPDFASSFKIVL
row,SMILES,Potency
1,COc1ccc(OC)c(-c2nnc3n2N=C(c2ccc(OC)c(OC)c2)CS3)c1,inactive
2,FC(F)Oc1ccc(C2=Nn3c(nnc3-c3ccccc3C(F)(F)F)SC2)cc1OCC1CC1,inactive
3,Cc1cc(-c2nnc3n2CCCCCC3)c(C)n1-c1ccccc1,inactive
4,N#Cc1cc(NC(=O)Nc2nnc(-c3ccncc3)s2)ccc1-c1ccc[nH]1,inactive
5,O=C(Nc1ccccn1)c1sc2ccccc2c1Cl,inactive
6,Cc1ccccc1C[C@H](C(=O)O)N1C(=O)c2ccc(C(=O)O)cc2C1=O,inactive
7,C[n+]1cc(C(O)(c2ccccc2)c2ccccc2)n2ccccc21,inactive
8,Cc1ccccc1C(=O)N1CCc2cc(-c3nc(NC(=O)Cc4ccccc4)sc3C)ccc21,inactive
9,O=C(COC(=O)CNC(=O)C1CCCCC1)Nc1cc(C(F)(F)F)ccc1Cl,inactive
10,CC(C)(C)OC(=O)Cc1nnc(-c2cc3ccccc3[nH]2)o1,inactive
11,CC(C)(C)OC(=O)NCc1nnc(-c2cc3ccccc3[nH]2)s1,inactive
12,CN(C)c1cccc(-c2csc(N3CCC(C(N)=O)CC3)n2)c1,inactive
13,CC(=O)Nc1sc2c(c1-c1ccc3c(c1)OCCCO3)CCNC2,inactive
14,O=C(CNC(=O)c1ccc(Cl)c(C(F)(F)F)c1)OC(C(=O)Nc1cc(C(F)(F)F)ccc1Cl)c1ccccc1 (stereo not given),inactive
15,Cc1ccc(OCCn2c(CCNC(=O)C(C)(C)C)nc3ccccc32)cc1,inactive
16,Cc1nc(SCC(=O)c2ccc(F)cc2)n[nH]1,inactive
17,COc1cc(O)c(C(CC(=O)N2CC(C)CC(C)C2)c2ccc(O)cc2)c(OC)c1 (stereo not given),inactive
18,COc1cccc(CNc2ccc(S(=O)(=O)Nc3nc4ccccc4o3)cc2)c1O,inactive
19,COc1ccc(C2=Nn3c(nnc3-c3ccccc3OC)SC2)cc1,inactive
20,Cc1ccc(OCCn2c(CCNC(=O)Cc3ccccc3F)nc3ccccc32)cc1,inactive

row,SMILES,Potency
1,Cc1ccc(NS(=O)(=O)c2cc3c(cc2NC(C)C)NC(=O)CC3)cc1C,inactive
2,CN1CCCC1CCNc1ncnc2ccc(-c3ccc4c(c3)OCO4)cc12 (stereo not given),inactive
3,COc1ccc(OC)c(NC(=O)C(OC(=O)CNC(=O)c2ccccc2)c2ccccc2)c1 (stereo not given),inactive
4,FC(F)(F)c1ccc(-c2nc(-c3nnc4n3CCCCC4)c(C(F)(F)F)o2)cc1,inactive
5,Cc1cc(N[S+](=O)([O-])c2ccc(NC(=O)Cc3cccc(Cl)c3Cl)cc2)no1,inactive
6,Cc1ccc(NS(=O)(=O)c2ccc3c(c2)CCC(=O)N3)cc1Cl,inactive
7,Cc1ccc(NC(=O)CN2C(=O)N/C(=C\c3ccco3)C2=O)cc1,inactive
8,Cc1ccc(NC(=O)c2cnn3c(-c4ccccc4)cc(C)nc23)cc1,inactive
9,COc1cccc(C2c3c(ncn(-c4cccc(Cl)c4)c3=N)Oc3ccc4ccccc4c32)c1 (stereo not given),inactive
10,CCOc1ccc(CCNC(=O)CN(C)C)cc1OCC,inactive
11,CC(C)c1cc(C(C)C)c(S(=O)(=O)Nc2cccc3cccnc23)c(C(C)C)c1,inactive
12,O=C(Nc1ccc(-c2cccnc2)nc1)c1cccs1,inactive
13,O=C(Nc1ccc(N2CCOCC2)nc1)c1cccs1,inactive
14,O=C1CCCC2=C1C(c1c(Cl)cccc1Cl)N=C(Nc1nc3ccccc3o1)N2 (stereo not given),inactive
15,O=C(CNC(=O)c1ccccc1)OC(CCc1ccccc1)C(=O)Nc1cc(C(F)(F)F)ccc1Cl (stereo not given),inactive
16,COc1ccc(C2=Nn3c(nnc3-c3ccccc3C(F)(F)F)SC2)cc1OC1CCOC1 (stereo not given),inactive
17,COc1ccc(COc2ccc(-c3nc4ccccc4[nH]3)cc2)cc1OC,inactive
18,Fc1ccc(-c2ccc(CNc3nc(-c4ccccc4C(F)(F)F)nc4ccccc34)cc2)cc1,inactive
19,CC(C)c1cccc(-n2cnc3cc(C(=O)N4CCCCC4)ccc32)c1,inactive
20,Cc1cc(-c2ccccc2)n2ncc(C(=O)Nc3ccccc3Sc3ccccc3)c2n1,inactive
